Shown are actives, neighbours in structure and some others; about 13% of the full set was active somewhere.
ALDH1A1 block: qHTS Assay for Inhibitors of Aldehyde Dehydrogenase 1 (ALDH1A1) | Aldehyde dehydrogenase 1A1 (Homo sapiens), P00352 | Purified ALDH1A1, NADH fluorescence, propionaldehyde substrate | Potency, µM (series often up to 75.3 µM), most hits filed as inhibitors | 220,000 compounds, 7.3% hits | AID 1030, 2008; active = well fitted inhibition curve with a large enough effect, not every such curve was filed as active; inconclusive = small, poorly fitted or top-dose-only effect, or another doubt; inactive = no such curve, though single readings can be large or run the other way
miR-21 act: qHTS Assay for Modulators of miRNAs and/orActivators of miR-21. HeLa miR-21 FLuc reporter, luciferase, 48 h. Potency, µM (doses to about 38.3 µM), usual class: activators. AID 2288, 2010. 340,000 tested, under 10 active;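 note: miR-21 action dims this reporter so a rising signal means less miR-21 action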
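HeLa miR-21-FLuc reporter line, endogenous miR-21; 2000 cells/well in DMEM/10% FBS; compound titration up to ~40uM final, 48 h, 37 degree Celsius; luciferase detection reagent, 15 min lysis, CCD luminescence.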
Lamin A splicing: qHTS Assay for Modulators of Lamin A Splicing; HeLa LMNA splicing GFP/RFP minigene ratio, 48 h; Potency, µM (highest dose often 46.1 µM), usual class: inhibitors; 200,000 compounds, 0.01% hits; AID 1487, 2009; active = well fitted inhibition curve with a large enough effect in the signal ratio, with a control signal flat, not every such curve was filed as active; inconclusive = small, poorly fitted or top-dose-only effect, or effect the other way, or a change in a side signal; the % refers to the signal ratio
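S3 HeLa stable clones carrying a lamin A-EGFP splicing minigene plus DsRed2 were seeded at 600 cells/well in Opti-MEM with 2% FBS, pin-dosed and incubated 48 h at 37°C. Acumen cytometry (488 nm) gave the GFP/RFP total-intensity ratio.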
JMJD2E inh: qHTS Assay for Inhibitors of Human Jumonji Domain Containing 2E (JMJD2E) | 230,000 compounds, 1.6% hits | Potency, µM (titrated, usually from 57.1 µM), most hits filed as inhibitors | JMJD2E catalytic domain, FDH-coupled NADH fluorescence (FDH is formaldehyde dehydrogenase) | Lysine-specific demethylase 4E (Homo sapiens), B2RXH2; active = well fitted inhibition curve with a large enough effect, not every such curve was filed as active; inconclusive = small, poorly fitted or top-dose-only effect, or another doubt; inactive = no such curve, though single readings can be large or run the other way; note: nearly all actives have a fitted effect of over 50% in size
Target sequence (B2RXH2 1-337 limits assumed): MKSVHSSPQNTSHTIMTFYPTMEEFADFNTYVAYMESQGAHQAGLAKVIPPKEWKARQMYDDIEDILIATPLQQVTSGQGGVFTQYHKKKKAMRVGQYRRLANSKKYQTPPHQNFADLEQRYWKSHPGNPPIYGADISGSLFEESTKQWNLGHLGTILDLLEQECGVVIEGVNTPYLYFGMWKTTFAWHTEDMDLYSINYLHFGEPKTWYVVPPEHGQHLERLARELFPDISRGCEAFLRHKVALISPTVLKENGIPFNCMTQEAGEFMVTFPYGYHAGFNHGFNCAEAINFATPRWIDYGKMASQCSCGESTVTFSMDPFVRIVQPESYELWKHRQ
G9a block: qHTS Assay for Inhibitors of Histone Lysine Methyltransferase G9a; 350,000 compounds, 8.8% hits; AID 504332, 2011; Histone-lysine N-methyltransferase EHMT2 (Homo sapiens), Q96KQ7; Potency, µM (top dose mostly 102 µM), actives largely listed as inhibitors; G9a H3K9 monomethylation, AlphaScreen, 2 h; note: nearly all actives have a fitted effect of over 75% in size
Target sequence (Q96KQ7 913-1193 limits assumed): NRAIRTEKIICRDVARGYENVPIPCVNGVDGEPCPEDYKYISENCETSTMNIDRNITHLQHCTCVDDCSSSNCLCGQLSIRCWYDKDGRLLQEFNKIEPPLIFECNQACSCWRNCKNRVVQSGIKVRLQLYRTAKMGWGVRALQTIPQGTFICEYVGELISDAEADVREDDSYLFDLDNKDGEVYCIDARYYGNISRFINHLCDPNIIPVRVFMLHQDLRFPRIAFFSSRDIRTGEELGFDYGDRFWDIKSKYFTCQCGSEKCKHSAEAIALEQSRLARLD
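Enzyme 20 nM + cpd, 15 min RT; add b-H3K9 pep 500 nM / SAM 20 uM; 2 h RT; anti-H3K9me1 Ab 0.5 ug/mL + SA donor / anti-rabbit acceptor beads 20 ug/mL each, 10 min; AlphaScreen read.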
Sfp PPTase inh: qHTS Assay for Inhibitors of Bacillus subtilis Sfp phosphopantetheinyl transferase (PPTase) | 310,000 compounds, 3.5% hits | AID 1490, 2009 | Potency, µM, usual class: inhibitors | Biochemical Sfp PPTase activity, qHTS | 4'-phosphopantetheinyl transferase ffp (Bacillus subtilis), Q9F4F7;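 note: the enzyme is Sfp with the accession as filed and its product quenches rhodamine fluorescence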
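Fluorescence-quenching assay: 15 nM Sfp-PPTase preincubated 15 min at room temperature with compound, then 5 uM rhodamine-CoA and 12.5 uM BHQ-2-labelled YbbR peptide added. Fluorescence (ex 525/em 598 nm) read at start and after 30 min; difference gives rate.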
Hits are given with their value; - = inactive; ? = inconclusive; . = no result given; [ ] = remark or other dose. Unless noted, calls come from the whole dose curve; as a rule, active = well fitted curve in the direction sought with a large enough effect; inconclusive = small, poorly fitted or top-dose-only effect, or another doubt; inactive = no such curve, though single readings can be large; an effect the other way counts as inactive or inconclusive.

SMILES	ALDH1A1 block	miR-21 act	Lamin A splicing	JMJD2E inh	G9a block	Sfp PPTase inh
N#Cc1c(N(CCO)CCO)nc(N)c2c(N)nc3c(c12)CC(=O)N3Cc1cccs1	.	-	.	?	45µM	-
CN(C)c1ccc(C(=O)OCC(=O)NC2CCCCCC2)cc1	-	-	-	?	-	-
N#Cc1ccccc1OCc1cccc(S(=O)(=O)N2CCOCC2)c1	.	.	.	.	-[12.7 µM]	.
O=C(c1cccc(Cl)c1)N1c2nc(-c3ccco3)nn2C2(CCCCC2)[C@@H]2CCCC[C@@H]21	.	-	-	.	-	.
O=Cc1[nH]c2ccccc2c1N(C(=O)CCl)c1ccc([N+](=O)[O-])cc1	7.9µM	-	.	-	.	-
O=C(c1ccccc1)c1ccc(OCC(O)CNCc2ccc(Cl)cc2)cc1 (stereo unspecified)	.	-	.	.	?	79µM
CCOc1ccc(NC(=O)c2c(C)oc3nc(C)nc(N4CCOCC4)c23)cc1	.	-	-	.	-	.
O=C(c1ccco1)N1CCC2(CC1)CCN(c1ccncc1)CC2	7.1µM	.	.	.	-[12.7 µM]	-
COc1ccc(-c2nnc(SCc3cccc(C)c3)n2N)cc1	-	-	-	-	-	-
CC(C)c1cc(=O)n2[nH]c(N)nc2n1	-	-	.	-	79µM	79µM
N#Cc1c(NC(=O)c2ccc(Cn3cc(Br)cn3)o2)sc2c1CCCCCC2	?	-	?	-	11.2µM	?
COc1ccc(Nc2c3ccccc3nc3ccccc23)cc1	.	-	.	.	40µM	-
CC1CCc2c(C(=O)NCC3CCCO3)csc2C1 (stereo unspecified)	?	-	-	-	89µM	-
CC(=O)NC(NC(C)=O)c1ccc(N(C)C)cc1	2.24µM	-	-	-	-	-
COc1ccc(-c2nc3sc(CCNC(=O)c4ccc(Br)o4)c(C)n3n2)cc1	.	-	?	.	-	.
C=CCn1c(SCc2ccccc2)nc2scc(-c3ccc(C)o3)c2c1=O	?	-	-	-	-	28.2µM
O=C(Cn1nnc2sc(-c3ccccc3)cc2c1=O)Nc1cccc(C(F)(F)F)c1	.	-	.	.	-	.
Oc1c(Cl)cc(Cl)c2c1NCCC2	5µM	-	-	?	?	16µM
CCCCC(=O)Nc1sc2c(c1C(N)=O)CCC2	?	-	-	-	?	-
O=C(NCC1CCCO1)c1cccc(NS(=O)(=O)c2ccc(Br)cc2)c1 (stereo unspecified)	.	.	.	.	-	.
Cc1cccc(OCC(=O)NCC2(N3CCN(C)CC3)CCCCC2)c1C	.	-	-	.	-	.
CCCC(C(=O)Nc1ccc2c(C)cc(=O)oc2c1)c1ccccc1 (stereo unspecified)	.	-	.	.	22.4µM	-
CCN1CCCC1CNc1ncnc2c1[nH]c1ccc(Cl)cc12 (stereo unspecified)	?	-	?	?	50.1µM	-
O=[N+]([O-])c1cc2c(cc1/C=N/n1c(-c3ccccn3)n[nH]c1=S)OCO2	28µM	-	-	-	0.79µM	22µM
COc1cccc(C(=O)NCC(c2ccc(N(C)C)cc2)N2CCCC2)c1OC (stereo unspecified)	.	-	-	.	?	.
SMILES	ALDH1A1 block	miR-21 act	Lamin A splicing	JMJD2E inh	G9a block	Sfp PPTase inh
COc1cc(/C=C2\C(=N)N3N=C(S(C)(=O)=O)SC3=NC2=O)ccc1OC(=O)c1ccco1	.	-	.	.	45µM	-
CCCN(CCC)C(=O)c1c2c(nc3ccccc13)C(=O)N(C1CCCCC1)C2	.	-	-	.	-	.
COc1ccc(NC(=S)N2CCC(C(=O)N3CCCCCC3)CC2)cc1	14µM	-	-	-	-	-
Cc1cc(NC(=O)CCC(=O)N(CC(=O)NC2CCCC2)Cc2ccc3c(c2)OCO3)no1	-	-	-	-	50.1µM	-
O=C(O)CSc1ccccc1C(=O)O	-[13.5 µM]	-	-	-	45µM	-
COc1ccccc1C(=O)NN(C)C1=NS(=O)(=O)c2ccccc21	.	-	.	.	-	-
CCCc1nc2ccccc2c(=O)n1/N=C/c1ccccc1O	?	-	?	31.6µM	-	-
Cc1cc(C)c(NC(=S)NCCCSC2CCCCC2)c(C)c1	?	-	?	-	?	45µM
Cc1sc2nc(CN3CCCC3)nc(N3CCN(C(=O)c4ccco4)CC3)c2c1C	-	-	-	?	?	-
COc1ccc(-n2nc(C(=O)Nc3cccc(C)n3)c3c4ccccc4n(C)c3c2=O)cc1	.	-	.	.	-	.
CCOc1ccc(NC(=O)Cn2c3ncccc3c(=O)n2-c2ccc(CC)cc2)cc1	.	-	.	.	-	.
COc1ccc(CCNC(=O)/C=C/C(=O)O)cc1OC	25µM	-	-	-	-	-
COc1ccc(N2CCN(C(CNC(=O)C(=O)NCCc3ccccc3)c3cccnc3)CC2)cc1 (stereo unspecified)	.	-	?	.	-	.
CC1=NN(c2ccc(C)cc2)C(=O)/C1=C/c1ccc(-c2cc([N+](=O)[O-])ccc2O)o1	.	-	.	.	.	-
O=C(COC(=O)c1ccccc1NCCO)NCC1CCCCC1	.	.	.	.	-[12.7 µM]	.
COc1cccc(NCc2cc(=O)oc3cc(C)c(C(C)C)cc23)c1	.	-	.	.	-[2.33 µM]	-
CSc1ccc2nnc(-c3cccc(F)c3)n2n1	-	-	-	?	40µM	-
CCOC(=O)Cc1ccc(NC(=O)NCc2cccn2Cc2ccccc2)cc1	.	-	-	.	-	.
COc1ccccc1-c1nnc(SCCOc2ccccc2C)o1	.	-	-	.	-	.
COc1ccc(Nc2ccc(Nc3ccc(OC)cc3)nn2)cc1	-	-	-	-	-	-
COc1cc(OC)c(NC(=O)c2nn(-c3ccc(C)cc3)c(=O)c3c2c2ccccc2n3C)cc1Cl	.	-	.	.	-	.
Brc1ccc(C2Nc3cccc4cccc(c34)N2)s1	?	-	?	-	25µM	-
CCN(CC)S(=O)(=O)c1ccc(C)c(NC(=O)COc2ccc(Cl)cc2Br)c1	-	-	-	-	45µM	-

Screening results from PubChem BioAssay.
